# According to ChEMBL document CHEMBL1961873, “Compounds: GSK PKIS; Assays: Nanosyn kinase panel” (2012):
# “And” between values parts separate entries of the source, which are not always exact repeats. Equal values may be shown once.
# Experiments:
# [1] = target: Leukocyte tyrosine kinase receptor (Homo sapiens) (UniProt P29376); conditions: at 1 µM;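 note: each value is the mean inhibition of LTK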
# [2] = target: Tyrosine-protein kinase Lyn (Homo sapiens) (UniProt P07948); conditions: at 0.1 µM
# Chain of Tyrosine-protein kinase Lyn (Homo sapiens) (P07948 2-512 limits assumed): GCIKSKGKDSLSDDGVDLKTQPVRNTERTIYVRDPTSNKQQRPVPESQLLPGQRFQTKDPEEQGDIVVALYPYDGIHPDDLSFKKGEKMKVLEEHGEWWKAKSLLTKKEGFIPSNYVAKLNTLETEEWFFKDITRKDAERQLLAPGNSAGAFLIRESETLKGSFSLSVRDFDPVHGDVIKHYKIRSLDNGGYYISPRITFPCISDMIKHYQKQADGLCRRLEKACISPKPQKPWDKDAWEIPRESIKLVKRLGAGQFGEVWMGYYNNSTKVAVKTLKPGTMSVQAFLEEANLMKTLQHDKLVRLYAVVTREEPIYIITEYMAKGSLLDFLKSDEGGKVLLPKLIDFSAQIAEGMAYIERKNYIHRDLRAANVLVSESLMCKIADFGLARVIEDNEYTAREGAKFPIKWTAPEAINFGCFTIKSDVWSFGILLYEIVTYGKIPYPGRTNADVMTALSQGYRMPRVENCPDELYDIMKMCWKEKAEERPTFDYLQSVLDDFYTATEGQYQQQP
# [3] = target: Tyrosine-protein kinase Lyn (Homo sapiens) (UniProt P07948); conditions: at 1 µM
# [4] = target: Tyrosine-protein kinase Lyn (Homo sapiens) (UniProt P07948); conditions: at 0.1 µM; remark: listed apart in the source
# [5] = target: Tyrosine-protein kinase Lyn (Homo sapiens) (UniProt P07948); conditions: at 1 µM; remark: listed apart in the source
# [6] = target: T1, Tyrosine-protein kinase Mer (Homo sapiens) (UniProt Q12866); conditions: at 0.1 µM
# T1 sequence (whole entry): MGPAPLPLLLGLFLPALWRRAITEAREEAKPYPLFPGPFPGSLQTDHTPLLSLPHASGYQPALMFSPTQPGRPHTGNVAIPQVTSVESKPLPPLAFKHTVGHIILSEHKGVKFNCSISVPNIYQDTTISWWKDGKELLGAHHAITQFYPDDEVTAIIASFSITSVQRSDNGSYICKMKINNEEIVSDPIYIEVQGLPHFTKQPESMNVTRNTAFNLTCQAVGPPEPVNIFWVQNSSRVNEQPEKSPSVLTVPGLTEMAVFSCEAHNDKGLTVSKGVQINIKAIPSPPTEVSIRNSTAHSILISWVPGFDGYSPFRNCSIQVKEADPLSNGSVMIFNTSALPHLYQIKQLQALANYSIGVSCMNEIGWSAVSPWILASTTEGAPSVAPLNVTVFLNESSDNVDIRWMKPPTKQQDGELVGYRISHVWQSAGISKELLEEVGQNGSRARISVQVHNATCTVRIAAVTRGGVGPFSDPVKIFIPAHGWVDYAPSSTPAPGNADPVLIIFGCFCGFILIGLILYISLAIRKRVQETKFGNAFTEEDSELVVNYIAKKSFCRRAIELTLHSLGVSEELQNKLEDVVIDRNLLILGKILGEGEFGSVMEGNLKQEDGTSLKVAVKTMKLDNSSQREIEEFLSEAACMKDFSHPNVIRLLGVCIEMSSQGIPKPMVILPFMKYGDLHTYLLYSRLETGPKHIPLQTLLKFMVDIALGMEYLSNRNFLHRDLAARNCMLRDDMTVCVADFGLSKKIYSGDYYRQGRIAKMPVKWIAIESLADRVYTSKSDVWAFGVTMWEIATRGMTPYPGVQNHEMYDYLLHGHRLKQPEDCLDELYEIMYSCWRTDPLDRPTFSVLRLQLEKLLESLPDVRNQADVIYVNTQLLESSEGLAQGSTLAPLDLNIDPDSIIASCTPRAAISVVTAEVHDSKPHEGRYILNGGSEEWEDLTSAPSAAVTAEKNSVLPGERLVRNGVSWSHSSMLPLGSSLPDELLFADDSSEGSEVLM
# [7] = target: T1, Tyrosine-protein kinase Mer (Homo sapiens); conditions: at 1 µM
# [8] = target: Hepatocyte growth factor receptor (Homo sapiens) (UniProt P08581); conditions: at 0.1 µM
# Chain of Hepatocyte growth factor receptor (Homo sapiens) (P08581 whole entry): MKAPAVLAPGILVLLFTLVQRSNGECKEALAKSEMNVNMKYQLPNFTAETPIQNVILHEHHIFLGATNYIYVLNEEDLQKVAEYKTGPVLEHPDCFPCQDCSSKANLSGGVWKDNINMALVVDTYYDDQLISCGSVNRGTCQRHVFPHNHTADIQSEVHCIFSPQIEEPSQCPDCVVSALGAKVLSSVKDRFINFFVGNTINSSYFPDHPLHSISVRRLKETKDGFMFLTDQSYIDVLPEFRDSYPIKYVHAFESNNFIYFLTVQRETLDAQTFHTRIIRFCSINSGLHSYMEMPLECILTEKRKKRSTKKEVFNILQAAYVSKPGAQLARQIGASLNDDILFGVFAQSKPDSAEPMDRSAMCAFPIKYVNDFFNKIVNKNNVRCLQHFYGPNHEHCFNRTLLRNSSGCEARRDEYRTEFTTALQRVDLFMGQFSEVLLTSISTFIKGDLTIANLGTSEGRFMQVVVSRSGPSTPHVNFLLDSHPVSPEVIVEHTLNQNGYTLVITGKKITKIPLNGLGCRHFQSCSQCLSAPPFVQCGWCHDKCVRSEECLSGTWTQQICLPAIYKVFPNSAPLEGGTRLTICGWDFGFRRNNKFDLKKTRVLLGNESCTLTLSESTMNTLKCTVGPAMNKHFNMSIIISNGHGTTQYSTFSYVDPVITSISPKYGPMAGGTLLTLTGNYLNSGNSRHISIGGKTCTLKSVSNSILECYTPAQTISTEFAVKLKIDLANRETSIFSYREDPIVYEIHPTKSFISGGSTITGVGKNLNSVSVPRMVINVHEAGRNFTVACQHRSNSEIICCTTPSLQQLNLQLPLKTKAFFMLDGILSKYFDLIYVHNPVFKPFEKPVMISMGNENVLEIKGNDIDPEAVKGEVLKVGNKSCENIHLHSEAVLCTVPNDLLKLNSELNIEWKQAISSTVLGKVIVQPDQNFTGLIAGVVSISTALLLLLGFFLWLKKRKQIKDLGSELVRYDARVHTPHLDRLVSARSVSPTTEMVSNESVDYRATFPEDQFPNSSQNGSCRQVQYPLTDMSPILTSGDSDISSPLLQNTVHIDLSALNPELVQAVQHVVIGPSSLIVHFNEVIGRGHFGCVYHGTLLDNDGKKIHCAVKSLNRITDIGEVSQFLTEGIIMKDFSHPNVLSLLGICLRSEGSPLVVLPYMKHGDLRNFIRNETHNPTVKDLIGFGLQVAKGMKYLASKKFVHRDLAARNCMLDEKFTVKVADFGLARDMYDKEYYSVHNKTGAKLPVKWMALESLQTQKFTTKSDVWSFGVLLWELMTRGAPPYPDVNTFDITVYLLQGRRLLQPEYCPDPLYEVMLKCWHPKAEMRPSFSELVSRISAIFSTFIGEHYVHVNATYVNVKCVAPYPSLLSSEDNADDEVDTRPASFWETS
# [9] = target: Hepatocyte growth factor receptor (Homo sapiens) (UniProt P08581); conditions: at 1 µM
# [10] = target: T2, Muscle, skeletal receptor tyrosine-protein kinase (Homo sapiens) (UniProt O15146); conditions: at 0.1 µM;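 note: values are mean inhibition of MuSK from the GSK PKIS kinase screening panel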
# T2 sequence (whole entry): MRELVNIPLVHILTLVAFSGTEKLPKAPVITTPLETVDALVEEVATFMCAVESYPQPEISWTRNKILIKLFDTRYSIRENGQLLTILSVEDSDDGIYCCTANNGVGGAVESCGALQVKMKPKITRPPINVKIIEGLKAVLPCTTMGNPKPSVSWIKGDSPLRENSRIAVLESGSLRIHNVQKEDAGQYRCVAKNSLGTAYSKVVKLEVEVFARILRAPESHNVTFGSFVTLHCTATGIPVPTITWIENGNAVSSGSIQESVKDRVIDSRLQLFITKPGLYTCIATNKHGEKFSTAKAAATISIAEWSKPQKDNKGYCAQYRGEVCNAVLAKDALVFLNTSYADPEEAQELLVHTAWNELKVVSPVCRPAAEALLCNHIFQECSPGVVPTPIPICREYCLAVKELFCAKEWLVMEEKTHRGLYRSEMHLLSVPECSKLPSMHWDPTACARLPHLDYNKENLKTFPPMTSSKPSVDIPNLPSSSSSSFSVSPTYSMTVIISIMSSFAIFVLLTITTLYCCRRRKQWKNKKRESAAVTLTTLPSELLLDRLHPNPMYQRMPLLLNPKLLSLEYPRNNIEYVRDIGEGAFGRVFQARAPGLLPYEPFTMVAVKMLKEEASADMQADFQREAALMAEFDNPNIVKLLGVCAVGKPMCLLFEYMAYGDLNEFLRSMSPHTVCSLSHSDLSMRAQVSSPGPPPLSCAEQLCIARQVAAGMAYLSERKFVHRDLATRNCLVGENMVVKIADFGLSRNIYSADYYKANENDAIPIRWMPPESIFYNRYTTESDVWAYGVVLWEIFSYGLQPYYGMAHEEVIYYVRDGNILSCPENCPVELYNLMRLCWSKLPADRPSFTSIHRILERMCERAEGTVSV
# Chain of Leukocyte tyrosine kinase receptor (Homo sapiens) (P29376 whole entry): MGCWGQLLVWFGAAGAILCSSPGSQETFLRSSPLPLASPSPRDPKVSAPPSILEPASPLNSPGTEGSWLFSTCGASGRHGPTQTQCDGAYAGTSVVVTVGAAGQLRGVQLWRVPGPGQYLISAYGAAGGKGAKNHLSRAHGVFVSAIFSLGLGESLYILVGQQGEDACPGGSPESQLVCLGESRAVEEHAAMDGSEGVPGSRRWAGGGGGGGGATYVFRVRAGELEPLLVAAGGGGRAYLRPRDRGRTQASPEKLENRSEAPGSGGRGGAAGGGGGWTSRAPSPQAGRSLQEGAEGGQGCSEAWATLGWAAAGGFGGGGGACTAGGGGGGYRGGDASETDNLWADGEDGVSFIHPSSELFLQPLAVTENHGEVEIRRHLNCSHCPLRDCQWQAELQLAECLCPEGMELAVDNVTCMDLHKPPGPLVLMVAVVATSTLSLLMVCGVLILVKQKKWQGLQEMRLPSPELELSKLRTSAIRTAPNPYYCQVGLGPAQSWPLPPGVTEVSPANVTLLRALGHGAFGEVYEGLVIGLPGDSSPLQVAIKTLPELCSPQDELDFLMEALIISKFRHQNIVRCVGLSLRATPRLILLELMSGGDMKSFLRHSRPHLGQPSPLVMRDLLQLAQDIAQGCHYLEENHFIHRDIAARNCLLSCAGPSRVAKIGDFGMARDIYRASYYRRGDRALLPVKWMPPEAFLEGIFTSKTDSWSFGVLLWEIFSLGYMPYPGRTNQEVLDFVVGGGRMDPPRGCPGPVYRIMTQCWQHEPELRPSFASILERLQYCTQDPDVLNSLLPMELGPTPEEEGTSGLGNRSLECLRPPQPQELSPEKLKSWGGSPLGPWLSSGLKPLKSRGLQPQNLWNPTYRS
Structure (SMILES),inhibition [1],inhibition [2],inhibition [3],inhibition [4],inhibition [5],inhibition [6],inhibition [7],inhibition [8],inhibition [9],inhibition [10]
O=C1Nc2ccccc2/C1=C1\CCc2cc(O)ccc21,36.7%,6.08%,12%,2.38%,9.08%,2.69%,8.7%,6.45%,10.1%,5.49%
N#Cc1cccc(Nc2ncc(-c3ccccc3)o2)c1,3.55%,3.97%,10.5%,2.56%,9.05%,0.53%,4.24%,2.46%,5.36%,1.86%
OCCCNc1nccc(-c2c(-c3ccc(F)cc3)nn3cc(C(F)(F)F)ccc23)n1,-0.25%,3.88%,7.02%,3%,4.51%,0.89%,5.36%,1.57%,5.11%,2.96%
COc1cc(N2CCN(C(C)C)CC2)ccc1Nc1nc(Nc2cccc3ncccc23)c2cc[nH]c2n1,80.2%,0.41%,2.82%,0.31%,2.18%,0.54%,2.09%,-2.89%,-1.9%,5.11%
Nc1nonc1-c1nc2cnccc2n1C1CC1,2.71% and 2.44%,3.73% and 1.56%,4.88% and 4.63%,2.39% and 0.71%,4.2% and 2.36%,3.41% and 1.34%,6.46% and 2.52%,6.7% and 2.47%,7.09% and 3.3%,4.75% and 1.45%
FC(F)(F)CNc1nccc(-c2cnn3ncccc23)n1,0.86%,3.13%,3.07%,2.86%,1.59%,2.37%,-0.52%,0.67%,9.54%,2.13%
NS(=O)(=O)c1cccc(N/C=C2\C(=O)Nc3ccccc32)c1,10.6%,5.77%,11.6%,3.69%,8.12%,3.46%,8.24%,4.45%,6.92%,4.44%
COc1cc(Nc2ncc(-c3ccccc3)o2)cc(OC)c1,5.66%,8.05%,27.4%,5.81%,22.1%,3.6%,4.87%,3.69%,5.98%,2.95%
